Values joined by “and” are separate entries in the source; they are usually repeats but may differ in a detail not shown here. Identical values can stand only once. Inconclusive results are not listed. Active and inactive are the calls of the source. How the source made its calls: active means hit-call score of the fitted dose curve at least 0.9, where 1 is the maximum; inconclusive means response in the unintended direction; inactive means score below 0.9.
Legend:
[1] = biological target: Cellular tumor antigen p53 (Homo sapiens) (UniProt P04637); test: TOX21_p53_BLA_p4_ratio: Tox21 HCT-116 p53 Agonism Beta-lactamase Assay, Ratio, Phase 4 (AID 2283601)
Cellular tumor antigen p53 (Homo sapiens), sequence (P04637 whole entry, looked up): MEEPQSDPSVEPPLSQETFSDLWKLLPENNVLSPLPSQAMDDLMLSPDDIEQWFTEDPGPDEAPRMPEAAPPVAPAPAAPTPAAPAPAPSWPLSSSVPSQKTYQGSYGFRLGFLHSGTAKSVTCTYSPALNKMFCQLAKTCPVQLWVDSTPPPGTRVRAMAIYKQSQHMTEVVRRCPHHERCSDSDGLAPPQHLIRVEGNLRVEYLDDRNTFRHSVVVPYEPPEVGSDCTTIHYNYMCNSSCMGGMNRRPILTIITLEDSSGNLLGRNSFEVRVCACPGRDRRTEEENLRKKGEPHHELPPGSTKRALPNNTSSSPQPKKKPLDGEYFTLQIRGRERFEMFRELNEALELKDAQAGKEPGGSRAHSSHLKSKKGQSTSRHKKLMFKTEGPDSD
How it was run: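 HCT-116 p53 beta-lactamase reporter cells (4000/well) preincubated 5 h, then compound (217-fold dilution of DMSO stock) for 16 h at 37C. CCF4-AM substrate added 2 h at room temperature; 460/530 nm emission ratio fitted upward versus DMSO.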

[2] = Tanguay_ZF_120hpf_MORT_legacy: (Legacy) Oregon State University Tanguay Lab 120 Hour Post-fertilization zebrafish Assay for Mortality (AID 2283633);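 on AC50: fitted as increase in binary mortality versus DMSO negative control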
How it was run: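 Brightfield scoring of embryo death (binary) at 24 and 120 hpf; static exposure 6–120 hpf, 28C, sealed and foil-covered. Pronase-dechorionated 5D wild-type larvae, single embryo per well. DMSO 0.64% v/v; trimethyltin chloride 5uM positive control.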

[3] = Tanguay_ZF_120hpf_YSE_legacy: (Legacy) Oregon State University Tanguay Lab 120 Hour Post-fertilization zebrafish Assay for Yolk Sac Edema (AID 2283634)
How it was run: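 Binary brightfield scoring of yolk sac edema at 120 hpf; DMSO baseline, gain-of-signal fitting. Dechorionated 5D larvae, one per well, static exposure 6–120 hpf, 28C, 0.64% DMSO. Dead embryos not scored.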

[4] = Tanguay_ZF_120hpf_AXIS_legacy: (Legacy) Oregon State University Tanguay Lab 120 Hour Post-fertilization zebrafish Assay for Body Axis Malformation (AID 2283635);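 on AC50: potency for an increased fraction of larvae scored with body axis malformation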
How it was run: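 Embryos: 5D wild-type, pronase-dechorionated 4 hpf; static exposure 6–120 hpf, 28C, sealed, dark, 1 embryo/well, 0.64% DMSO. 120 hpf axis malformation scored present/absent; dead embryos excluded. Analysed as gain of signal vs DMSO.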

[5] = Tanguay_ZF_120hpf_EYE_legacy: (Legacy) Oregon State University Tanguay Lab 120 Hour Post-fertilization zebrafish Assay for Eye Malformation (AID 2283636);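 further: binary presence or absence of eye malformation scored by brightfield in 120 hpf larvae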
How it was run: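 5D wild-type embryos, pronase-dechorionated at 4 hpf; static exposure 6–120 hpf, 28C, dark; DMSO 0.64% final; 5uM trimethyltin chloride positive control. Binary eye-defect scoring at 120 hpf; dead embryos not scored.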

[6] = Tanguay_ZF_120hpf_SNOU_legacy: (Legacy) Oregon State University Tanguay Lab 120 Hour Post-fertilization zebrafish Assay for Snout Malformation (AID 2283637)
How it was run: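 Binary brightfield scoring of snout malformation at 120 hpf. Dechorionated 5D wild-type embryos, one per well, static exposure from 6 hpf at 28C, sealed and dark; final DMSO 0.64% (vol/vol), DMSO as baseline; 5uM trimethyltin chloride positive control.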

[7] = Tanguay_ZF_120hpf_JAW_legacy: (Legacy) Oregon State University Tanguay Lab 120 Hour Post-fertilization zebrafish Assay for Jaw Malformation (AID 2283638)
How it was run: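 Binary jaw-malformation calls at 120 hpf by brightfield imaging; DMSO (0.64% v/v) = baseline. Embryos: 5D wild-type, pronase-dechorionated, one per well from 6 hpf, static exposure, 28C, sealed, dark.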

[8] = Tanguay_ZF_120hpf_OTIC_legacy: (Legacy) Oregon State University Tanguay Lab 120 Hour Post-fertilization zebrafish Assay for Otic Vesicle Malformation (AID 2283639)
How it was run: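 Wild-type zebrafish larvae, whole-embryo exposure from early stage to 120 hpf at 28C. Binary brightfield scoring of otic vesicle morphology, fitted in the positive direction against the DMSO baseline.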

[9] = Tanguay_ZF_120hpf_BRAI_legacy: (Legacy) Oregon State University Tanguay Lab 120 Hour Post-fertilization zebrafish Assay for Brain Malformation (AID 2283641)
How it was run: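 Read-out: binary brain morphology call at 120 hpf (brightfield), fitted in gain-of-signal direction vs DMSO. Wild-type Tropical 5D embryos, static exposure, 28C, 0.64% DMSO final; 5uM trimethyltin chloride as positive control.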

[10] = Tanguay_ZF_120hpf_PE_legacy: (Legacy) Oregon State University Tanguay Lab 120 Hour Post-fertilization zebrafish Assay for Pericardial Edema (AID 2283640);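 on AC50: potency for increased incidence of pericardial edema versus DMSO baseline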
How it was run: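 Static waterborne exposure, 5D wild-type embryos, 28C, to 120 hpf; final DMSO 0.64% (vol/vol). Binary PE call at 120 hpf by brightfield; fitted upward vs DMSO baseline. 5uM trimethyltin chloride as positive control.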

Measured: AC50

CC1(c2ccc(Oc3ccccc3)cc2)OC(=O)N(Nc2ccccc2)C1=O (stereo not given)
active: [1] 51.2 µM
not listed: [10]
inactive: all other assays above

CC1(C)C(C=C(Cl)Cl)C1C(=O)OC(C#N)c1ccc(F)c(Oc2ccccc2)c1 (stereo not given)
not listed: [8]
inactive: all other assays above

CNC(=O)/C=C(\C)OP(=O)(OC)OC
not listed: [1]
inactive: all other assays above

CCc1ccc(C(=O)NN(C(=O)c2cc(C)cc(C)c2)C(C)(C)C)cc1
not listed: [3] | [10]
inactive: all other assays above

CNC(=O)Oc1cccc(N=CN(C)C)c1
not listed: [3] | [6]
inactive: all other assays above

CC(C)OC(=O)Nc1cccc(Cl)c1
active: [6] 34.2 µM | [10] 37.7 µM | [9] 39.5 µM
not listed: [7]
inactive: all other assays above

Cc1[nH]c(=O)n(C(C)(C)C)c(=O)c1Cl
not listed: [1] | [4]
inactive: all other assays above

COP(=O)(OC)OC=C(Cl)Cl
not listed: [1] | [7]
inactive: all other assays above

CCOC1Oc2ccc(OS(C)(=O)=O)cc2C1(C)C (stereo not given)
not listed: [1]
inactive: all other assays above

CCOCN(C(=O)CCl)c1c(C)cccc1CC
active: [4] 39 µM
not listed: [3] | [5]
inactive: all other assays above

N#Cc1c(Cl)c(Cl)c(Cl)c(C#N)c1Cl
active: [1] 1.11 µM and 1.12 µM | [2] 24.8 µM
not listed: [3]
inactive: all other assays above

N#CN
not listed: [1]
inactive: all other assays above

CCN(CC)C(=O)SCc1ccc(Cl)cc1
not listed: [5] | [8]
inactive: all other assays above

C#CCN1C(=O)COc2cc(F)c(N3C(=O)C4=C(CCCC4)C3=O)cc21
not listed: [1]
inactive: all other assays above

OCCOc1ccccc1
not listed: [5] | [8]
inactive: all other assays above

CNC(=O)Oc1ccccc1OC(C)C
not listed: [5]
inactive: all other assays above

O=[N+]([O-])/N=C1\NCCN1Cc1ccc(Cl)nc1
not listed: [1]
inactive: all other assays above

C[C@H]1[C@H](c2ccc(Cl)cc2)SC(=O)N1C(=O)NC1CCCCC1
not listed: [1]
inactive: all other assays above

CNC(=O)CSP(=S)(OC)OC
not listed: [1] | [2] | [9]
inactive: all other assays above

CCCN(CCC)c1c([N+](=O)[O-])cc(C(F)(F)F)cc1[N+](=O)[O-]
inactive: [2] | [3] | [4] | [5] | [6] | [7]

Clc1ccccc1-c1nnc(-c2ccccc2Cl)nn1
not listed: [1] | [6] | [10]
inactive: all other assays above

CC(C)N(C(=O)COc1nnc(C(F)(F)F)s1)c1ccc(F)cc1
inactive: [2] | [3] | [5] | [6] | [7] | [10]

O=C(NC(=O)c1c(F)cccc1F)Nc1ccc(OC(F)(F)C(F)OC(F)(F)F)c(Cl)c1 (stereo not given)
not listed: [1] | [4] | [9]
inactive: all other assays above

CCC(C)Nc1c([N+](=O)[O-])cc(C(C)(C)C)cc1[N+](=O)[O-] (stereo not given)
not listed: [1] | [9]
inactive: all other assays above

O=[N+]([O-])c1c(Cl)c(Cl)c(Cl)c(Cl)c1Cl
not listed: [2]
inactive: all other assays above

Reference: PubChem BioAssay (EPA / NIEHS)
